Compounds with a hit are over-represented: about 1.9% of the library has one in this group of screens.
GRK2 aptamer HTS: blocks RNA aptamer binding to human GRK2 | P25098 | bead flow cytometry, FAM-aptamer displacement from GRK2 | inhibition of aptamer binding, % at 10 µM | 330,000 compounds, 0.59% hits | AID 488847;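 active = inhibition of aptamer binding above 40%, roughly 3 SD of noise, on plates passing a quality check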;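 also: median bead fluorescence of bound FAM aptamer so fluorescent compounds give negative values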
eIF4H inh: inhibitors of RNA binding by human eIF4H; eIF4H fluorescence polarization binding assay; inhibition, % at 35 µM; 290,000 compounds, 0.94% hits;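 also: calls also rest on retests at 20 µM and on dose response follow-up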
PERK inh: human PERK inhibition, primary cell-based screen | 220,000 compounds, 0.17% hits | AID 1416 | CHO PERK-DD fusion, SEAP luminescence translation reporter | Q9NZJ5 | inhibition, % at 5.6 µM;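 active = inhibition above the mean inhibition of all tested compounds plus 3 SD, set separately per screening campaign, cut at about 2.9% in these data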;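 also: PERK kinase domain activated by AP20187 dimerizer at 100 nM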
MLLE-PAM2 inh: blocks PAM2 peptide binding to the PABP1 MLLE domain. P11940. GST-MLLE / FITC-PAM2 fluorescence polarization. inhibition, % at 20 µM. 360,000 compounds, 0.36% hits. AID 588489; in the data active = inhibition above about 35%, passing the limit was not always enough
PABP polyA inh: blocks human PABP binding to poly(A) RNA. fluorescence polarization. inhibition, % at 35 µM. 290,000 compounds, 1% hits;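 also: calls also rest on retests at 20 µM and on dose response follow-up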
GRK2 CP1: confirmation of human GRK2 inhibitors displacing RNA aptamer; aptamer displacement, % at 10 µM; 2,000 compounds, 4% hits; shares compounds with GRK2 aptamer HTS; bead-bound GRK2, FAM-aptamer displacement, flow cytometry;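 active = aptamer displacement above 40%, near three times the noise of non-fluorescent compounds, on plates passing quality checks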;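 also: negative values mostly reflect intrinsic compound fluorescence rather than true enhancement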
Aptamer quench 1: fluorescent aptamer quenching in GRK2 counter-screen dose response; shares compounds with GRK2 aptamer HTS; Fluorescent RNA aptamer beads, flow cytometry; stronger effect = higher value; fluorescence change (kMESF span), kMESF (concentration not given with the values); 110 tested, under 10 active; AID 504521;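 active = compounds whose bead fluorescence drops by more than 37 kMESF across the dose range, marking them as dye quenchers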
Aptamer quench SP: quenches fluorescent RNA aptamer, GRK2 hit artifact; shares compounds with GRK2 aptamer HTS; fluorescence response (% of DMSO), % at 10 µM; Carboxyfluorescein RNA aptamer on beads, flow cytometry quenching; stronger effect = lower value; 2,000 tested, under 10 active;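 active = compounds that quench the bead-bound fluorescent RNA probe, cutting fluorescence to under half of the solvent control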;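 also: counterscreen run without GRK2 so only probe quenching by compound is measured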
GRK2 CP2: confirmation of human GRK2 inhibitors binding RNA aptamer site; bead-bound GRK2, FAM-aptamer displacement, flow cytometry; AID 504782; shares compounds with GRK2 aptamer HTS; inhibition of aptamer binding, % at 10 µM; 360 tested, under 10 active;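 active = inhibition of aptamer binding above 40%, about triple the noise seen with nonglowing compounds, on plates passing quality control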;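 also: negative values mostly come from compounds that fluoresce themselves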
FAM quench CP2: quenches fluorescent RNA aptamer, GRK2 hit artifact. shares compounds with GRK2 aptamer HTS. carboxyfluorescein RNA aptamer beads, flow cytometry quenching; stronger effect = lower value. 360 tested, under 10 active. fluorescence response vs DMSO, % at 10 µM;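 active = response vs DMSO under 50%, meaning signal dropped by over half, treated as fluorescence quencher; inconclusive = no clear call, values can overlap the other calls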;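 also: labelled aptamer on streptavidin beads without GRK2 as a quench counter-screen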
Each line names hits and unclear results; the compound was inactive in the other large screens (follow-up assays come after a bar, where shown). Unless noted, no rule for the calls is given here.

CCOC(=O)/C=C/C(=O)OCC(=O)NCc1ccccc1	none
CCCOc1ccc(CN(C(=O)c2cccc(OC)c2)C2CCS(=O)(=O)C2)cc1 (stereo not drawn)	GRK2 aptamer HTS 99.0 (no result: eIF4H inh, PERK inh, PABP polyA inh) | GRK2 CP1 inactive | Aptamer quench SP inactive
O=C(COc1ccc(Cl)cc1Cl)Nc1cccnc1	none
Cc1ccc(N2C(=O)[C@@H]3C(c4ccc(F)cc4)=NO[C@@H]3C2=O)cc1	none | GRK2 CP2 inactive | FAM quench CP2 inactive
CCOc1ccc(Oc2c(/C=N/NC(N)=O)c(C)nn2-c2ccccc2)cc1	none
O=C(COC(=O)c1cccc(Cl)c1)Nc1cccc(S(=O)(=O)NC2=NCCC2)c1	none (no result: eIF4H inh, PERK inh, PABP polyA inh) | GRK2 CP1 inactive | Aptamer quench SP inactive
CC(C)CN(C(=O)COC(=O)CSc1ccccc1)c1c(N)n(Cc2ccccc2)c(=O)[nH]c1=O	none (no result: eIF4H inh, PERK inh, PABP polyA inh)
CCCCCN(C(=O)CCC(=O)OCC(=O)c1ccc(C(C)CC)cc1)c1c(N)n(CCCC)c(=O)[nH]c1=O (stereo not drawn)	none (no result: eIF4H inh, PERK inh, PABP polyA inh)
CN(C)S(=O)(=O)c1cccc(COC(=O)c2ccc(Cl)cc2O)c1	none
CC(C)=CCN1CCN(Cc2ccc(Sc3nncn3C)o2)CC1CCO (stereo not drawn)	none
O=C(O)c1ccccc1Nc1cccc(OCc2ccc3ccccc3n2)c1	none (no result: eIF4H inh, PERK inh, PABP polyA inh) | GRK2 CP1 inactive | Aptamer quench SP inactive
CCCN1CCN(CCCNC(=O)C(CC)n2nc(C)c3sc4ccccc4c3c2=O)CC1 (stereo not drawn)	GRK2 aptamer HTS 62 (no result: PERK inh) | GRK2 CP1 inactive | Aptamer quench SP inactive
CCc1ccc(N2CC(C(=O)N3CCN(S(=O)(=O)c4cccc(F)c4)CC3)CC2=O)cc1 (stereo not drawn)	none (no result: GRK2 aptamer HTS, eIF4H inh, PERK inh, PABP polyA inh)
COC(=O)c1ccc(CSc2nnc(C)n2N)o1	GRK2 aptamer HTS 100.0 | GRK2 CP2 inactive | FAM quench CP2 inactive
COc1ccccc1CN1CC(C(=O)NCc2cc(F)cc(C(F)(F)F)c2)CCC1=O (stereo not drawn)	GRK2 aptamer HTS 89 (no result: eIF4H inh, PERK inh, PABP polyA inh) | GRK2 CP1 inactive | Aptamer quench SP inactive
COc1ccc(C2=CC(=O)CC(c3ccc(OC)cc3)C2)cc1 (stereo not drawn)	none
O=C(CCC(=O)c1ccc(Cl)cc1)NCc1ccccc1	none (no result: eIF4H inh, PERK inh, PABP polyA inh)
Cc1ccccc1-c1nc(CN2CCCC(C(=O)NCc3cccnc3)C2)c(C)o1 (stereo not drawn)	none | GRK2 CP1 inactive | Aptamer quench SP inactive
Cc1nc2cc(C(=O)N3CCc4ccccc43)ccc2n1-c1ccc(F)c(F)c1	GRK2 aptamer HTS 93 | GRK2 CP2 inactive | FAM quench CP2 inactive
CC1CC(C)CN(S(=O)(=O)c2ccc(C(=O)N3CCN(c4ccccc4)CC3)cc2)C1 (stereo not drawn)	none | GRK2 CP1 inactive | Aptamer quench SP inactive
O=C(Nc1ccc2c(c1)OCO2)c1cc(C2CCCCN2C(=O)c2ccccc2)on1 (stereo not drawn)	none (no result: GRK2 aptamer HTS, eIF4H inh, PERK inh, PABP polyA inh)
Nc1ccn(CC(=O)NCc2ccccn2)c(=O)n1	GRK2 aptamer HTS 77 (no result: eIF4H inh, PERK inh, PABP polyA inh) | GRK2 CP1 inactive | Aptamer quench SP inactive
CN1CCN(c2ccc(-c3cccc(NC(=O)COc4ccccc4)c3)nn2)CC1	none (no result: eIF4H inh, PERK inh, PABP polyA inh) | GRK2 CP1 inactive | Aptamer quench SP inactive
CC(=O)c1c(COC(=O)c2ccc(C)cc2)nc2ccccc2[n+]1[O-]	none
O=C(NC(=S)NCC1CCCO1)C(c1ccccc1)c1ccccc1 (stereo not drawn)	none
COc1ccc(NS(=O)(=O)c2ccc(NC(=S)NC(=O)c3cccnc3)cc2)nn1	none
O=c1cc(CN2CCN(Cc3ccc(F)cc3)C(CCO)C2)[nH]c2ccccc12 (stereo not drawn)	GRK2 aptamer HTS 41 (no result: PERK inh) | GRK2 CP2 inactive | FAM quench CP2 inactive
Cc1nc(SCC(=O)O)c(C#N)c2c1CCCC2	GRK2 aptamer HTS 82, eIF4H inh 108, PABP polyA inh 82 | GRK2 CP1 inactive | Aptamer quench SP inactive
CN(c1ccccc1C(=O)Nc1ccccc1C(=O)NCc1ccco1)S(C)(=O)=O	none
CCCCOC(=O)C(C)Nc1n[nH]c(=S)[nH]c1=O (stereo not drawn)	none (no result: MLLE-PAM2 inh)
Cc1nc(N2CCN(C(=O)c3ccco3)CC2)c2c3c(sc2n1)CCCC3	none | GRK2 CP1 inactive | Aptamer quench SP inactive
O=C(Nc1cccc(OC(F)(F)F)c1)c1ccc(-c2cccnc2)c2ccoc12	none (no result: GRK2 aptamer HTS, eIF4H inh, PERK inh, PABP polyA inh)
Cc1ccc(C(=O)N/N=C/c2cc(Br)ccc2O)cn1	GRK2 aptamer HTS 73.0 (no result: PERK inh) | GRK2 CP1 inactive | Aptamer quench SP inactive
CCN(C(=O)CN1c2ccccc2CC1C)c1c(N)n(Cc2ccccc2)c(=O)[nH]c1=O (stereo not drawn)	none | GRK2 CP1 inactive | Aptamer quench SP inactive
COc1cccc(-c2cccc(-c3nc(C(=O)NCCCN4CCOCC4)cc4c3[C@H](CCO)N(S(=O)C(C)(C)C)C4)c2)c1 (stereo partly drawn)	none (no result: GRK2 aptamer HTS, eIF4H inh, PERK inh, PABP polyA inh)
O=S(=O)(O)c1cc(O)c2c(O)c(N=Nc3cc(Cl)ccc3O)c(S(=O)(=O)O)cc2c1	GRK2 aptamer HTS 99, eIF4H inh 80, PABP polyA inh 75 (no result: PERK inh) | GRK2 CP1 70 | Aptamer quench 1 inactive | Aptamer quench SP inactive
Cc1nn(-c2ccccc2)c(Cl)c1C(=O)NC1CCCCC1	none
COc1ccccc1CN(C)C(=O)C1COc2ccccc2O1 (stereo not drawn)	none | GRK2 CP1 inactive | Aptamer quench SP inactive
CCCSc1ncnc2sc(C)c(C)c12	none
CC12C(=O)N(c3ccccc3C(=O)O)C(=O)C1C1C=CC2C1 (stereo not drawn)	GRK2 aptamer HTS 79.0 | GRK2 CP1 inactive | Aptamer quench SP inactive
NC(=O)c1cc[n+](CC2=C(C(=O)O)N3C(=O)[C@@H](NC(=O)C(c4ccccc4)S(=O)(=O)[O-])[C@H]3SC2)cc1 (stereo partly drawn)	GRK2 aptamer HTS 85 | GRK2 CP1 99 | Aptamer quench 1 inactive | Aptamer quench SP inactive
NS(=O)(=O)c1ccc(N2N=C(c3ccccc3)CC2c2ccccc2Cl)cc1 (stereo not drawn)	none (no result: eIF4H inh, PERK inh, PABP polyA inh)
CC1(C)C2(C#N)C(=O)NC(=O)C12C#N (stereo not drawn)	none (no result: GRK2 aptamer HTS, eIF4H inh, PERK inh, PABP polyA inh)
COc1ccc([C@@H]2CC(=O)c3c(O)cc(O[C@@H]4O[C@H](CO[C@@H]5O[C@@H](C)[C@H](O)[C@@H](O)[C@H]5O)[C@@H](O)[C@H](O)[C@H]4O)cc3O2)cc1O	GRK2 aptamer HTS 56 (no result: PERK inh) | GRK2 CP1 inactive | Aptamer quench SP inactive
